Counter-ions that a name gives are not always drawn.
These molecules were tested on primary human hepatic stellate cells (donor 1) (assay: PSMB2 reference mRNA level vs DMSO (fold); higher = more PSMB2 expression). Conditions: 48 h.
Description: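 Secondary qRT-PCR screen in primary human HSCs (donor 1), 384-well plates, with compounds dispensed in quadruplicate and incubated for 48 h. Cells-to-CT lysates were used for multiplexed TaqMan qPCR of ACTA2 or COL1A1 with PSMB2 as reference. Fold changes versus DMSO come from a linear model (Ct_gene ~ Ct_PSMB2 + plate + chemical). A hit is defined as COL1A1 and ACTA2 FC <0.5 (FDR <0.05) with PSMB2 between 0.2 and 2.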

Point of comparison: CN(C(=O)Cc1ccc(Cl)c(Cl)c1)[C@H](CN1CCCC1)c1ccccc1 [ICI-199,441 hydrochloride] (33.3333 µM), “PSMB2 reference mRNA level” value 0.128. Against it:
- Fc1cc(F)c2c(c1)[C@H]1C=CC[C@H]1C(c1cccnc1)N2 (some centres undefined) [Golgicide A] (33.3333 µM) — higher, 0.431
- CC1=C(O)C(=O)C=C2C1=CC=C1[C@@]2(C)CC[C@@]2(C)[C@@H]3C[C@](C)(C(=O)O)CC[C@]3(C)CC[C@]12C [Celastrol] (3.33333 µM) — higher, 0.633
- CCCCCCCCCCCCCC(=O)O[C@@H]1[C@@H](C)[C@@]2(O)[C@@H](C=C(CO)C[C@]3(O)C(=O)C(C)=C[C@@H]23)[C@@H]2C(C)(C)[C@]12OC(C)=O [Phorbol 12-myristate 13-acetate] (27.0333 µM) — higher, 0.829
- CO[C@H]1CC[C@@H](O[C@H]2C[C@H]([C@]3(C)CC[C@]4(C[C@H](O)[C@@H](C)[C@@H]([C@@H](C)/C=C(\C)C(=O)[C@H](C)C[C@H](C)C(=O)O)O4)O3)O[C@]3(O[C@@H]([C@H]4O[C@@](O)(CO)[C@H](C)C[C@@H]4C)C[C@@H]3C)[C@@H]2C)O[C@@H]1C [Nanchangmycin] (11.1 µM) — higher, 0.936
- COc1ccc2c(c[n+](C)c3c4cc5c(cc4ccc23)OCO5)c1OC (6.66667 µM) — higher, 0.187
- CC[C@H]1CN2CCc3cc(OC)c(OC)cc3[C@@H]2C[C@@H]1C[C@H]1NCCc2cc(OC)c(OC)cc21 [Emetine] (12.0333 µM) — higher, 0.628
- C[C@@H]1O[C@@H](O[C@H]2C[C@@H](O)[C@]3(CO)[C@H]4[C@H](O)C[C@]5(C)[C@@H](C6=CC(=O)OC6)CC[C@]5(O)[C@@H]4CC[C@]3(O)C2)[C@H](O)[C@H](O)[C@H]1O [Ouabain] (33.3333 µM) — higher, 1.24
- C[C@]12CC[C@H](O)C[C@H]1CC[C@@H]1[C@@H]2CC[C@]2(C)[C@@H](C3=CC(=O)OC3)CC[C@]12O [Digitoxigenin] (33.3333 µM) — higher, 0.954
- CCN(CC)CCO[C@H]1CC[C@@]2(C)C(=CC[C@@H]3[C@@H]2CC[C@]2(C)C(=O)CC[C@@H]32)C1 (33.3333 µM) — higher, 0.278
- C[C@H](N)Cn1ccc2cc(F)c(Cl)cc21 [Ro 60-0175 fumarate] (33.3333 µM) — higher, 0.297
- CC1=NCCc2c1[nH]c1cc(O)ccc21 [Harmalol hydrochloride dihydrate] (24.4333 µM) — higher, 0.715
- CC1=C(CC/C(C)=C/CCC2=CC[C@H](C3=CC(=O)O[C@H]3O)O[C@H]2O)C(C)(C)CCC1 [Manoalide] (40 µM) — higher, 1.84
- O=c1[nH]c2ccccc2n1C1CCN(CCCC(c2ccc(F)cc2)c2ccc(F)cc2)CC1 [Pimozide] (33.3333 µM) — lower, 0.0111
- CC(C(=O)OC1CC2CCC(C1)N2C)c1ccc(Br)cc1 (centres undefined) [PG-9 maleate] (33.3333 µM) — higher, 1.01
- O=C1C2CCN(CC2)C1(CO)CO (90 µM) — lower, 0.115
- CN1[C@@H]2CC[C@H]1C[C@@H](OC(c1ccc(F)cc1)c1ccc(F)cc1)C2 [3 α-Bis-(4-fluorophenyl) methoxytropane hydrochloride] (33.3333 µM) — higher, 0.247
- COc1ccc2[nH]cc(C3=CCNCC3)c2c1 (33.3333 µM) — higher, 1.01
- O=[N+]([O-])/C=C/c1ccc2c(c1)OCO2 (3.7 µM) — higher, 1
